Reference: PubChem BioAssay (Tox21)
Records with an inconclusive call do not appear. Activity calls are given as the source filed them. Unless noted, calls come from the whole dose curve; as a rule, active = well fitted curve in the direction sought with a large enough effect in the repeat runs; inconclusive = weak or mixed curves; inactive = no such curve, though single readings can be large; an effect the other way counts as inactive or inconclusive.

How the values were obtained:
[1] = qHTS assay for small molecule agonists of the p53 signaling pathway (AID 651631; calls by dose curve; note: nearly all actives have a fitted effect of over 15% in size)
Summary of the method: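 Read-out is beta-lactamase FRET fluorescence measured 2 h after substrate addition at room temperature, in HCT-116 cells with a p53 response element-driven reporter exposed to compounds for 16 h at 37 °C.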

[2] = qHTS assay for small molecules that induce genotoxicity in human embryonic kidney cells expressing luciferase-tagged ATAD5 (AID 651632); note: nearly all actives have a fitted effect of over 15% in size
Summary of the method: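 Quantitative HTS in HEK293T expressing luciferase-tagged ATAD5, whose levels rise upon DNA damage. Exposure ran 16 hr at 37C and 5% CO2, with luminescence read 30 min after Amplite addition at room temperature.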

[3] = qHTS assay for small molecule agonists of the p53 signaling pathway - cell viability (AID 651633; calls by dose curve;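 note: p53RE-bla HCT reporter cells with a stable beta-lactamase p53 reporter; series mostly up to about 83 µM; nearly all actives have a fitted effect of over 30% in size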)
Summary of the method: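 p53RE-bla cells, seeded at 4,000 per well and rested 5 h at 37 C/5% CO2, received compounds in DMSO for 16 h at 37 C. CellTiter-Glo was then added, and luminescence was read after 30 min at room temperature to gauge cytotoxicity.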

[4] = qHTS assay for small molecules that induce genotoxicity in human embryonic kidney cells expressing luciferase-tagged ATAD5 - cell viability (AID 651634; calls by dose curve; note: nearly all actives have a fitted effect of over 25% in size)
Summary of the method: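 After 15.5 hr incubation with compound at 37C, 5% CO2, HEK293T ATAD5-luciferase cells received CellTiter-Fluor reagent; fluorescence intensity was quantified following 30 min at 37C.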

[5] = qHTS assay to test for compound auto fluorescence at 590 nm (red) in HepG2 cells (AID 720674)
Summary of the method: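 Rose Bengal sodium served as the red fluorophore standard. HepG2 monolayers (overnight attachment, MEM with 10% FBS) were exposed to test compounds for 1 hr at 37 C and read at Ex 540/Em 590 nm.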

[6] = qHTS assay to test for compound auto fluorescence at 535 nm (green) in HepG2 cells (AID 720675)
[7] = qHTS assay to test for compound auto fluorescence at 460 nm (blue) in HEK293 cells (AID 720678)
Summary of the method: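 Intrinsic compound fluorescence is recorded in live HEK293 cultures after overnight incubation at 37C, 5% CO2, using excitation 405 nm and emission 460 nm. Values are referenced to triamterene.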

[8] = qHTS assay to test for compound auto fluorescence at 590 nm (red) in HEK293 cells (AID 720679)
Summary of the method: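 Red autofluorescence, HEK293 cells: 2,000 cells/well; attach 4-5 hr 37C; add 23 nL cpd or DMSO; incubate o/n 37C 5% CO2; read Ex540/Em590; Rose Bengal sodium reference.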

[9] = qHTS assay to test for compound auto fluorescence at 460 nm (blue) in HEK293 cell free culture (AID 720681)
Summary of the method: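 Test compounds were pinned into cell-free culture medium (DMEM with 10% FBS) and fluorescence was read directly at Ex/Em 405/460 nm. Signals were expressed as fluorescence equivalents of triamterene, with DMSO vehicle as control.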

[10] = qHTS assay to test for compound auto fluorescence at 535 nm (green) in HEK293 cell free culture (AID 720682)
Summary of the method: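 Fluorescein serves as the green reference fluorophore; each compound's intrinsic emission at 535 nm (excitation 485 nm) is reported as an equivalent amount of that dye, measured in serum-containing DMEM without cells.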

[11] = qHTS assay to test for compound auto fluorescence at 590 nm (red) in HEK293 cell free culture (AID 720683)
Summary of the method: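 Tox21 10K library compounds were pinned into cell-free DMEM with 10% FBS and fluorescence was read at excitation 540 nm. Activity is expressed as Rose Bengal sodium equivalency.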

[12] = qHTS assay to test for compound auto fluorescence at 590 nm (red) in HepG2 cell free culture (AID 720684)
Summary of the method: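 Ex 540 / Em 590 nm read of compound in cell-free MEM (10% FBS). Rose Bengal sodium reference.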

[13] = qHTS assay to test for compound auto fluorescence at 460 nm (blue) in HepG2 cell free culture (AID 720685)
Summary of the method: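 Cell-free plates of MEM plus 10% FBS received 23 nL compound or DMSO vehicle; blue-channel (405/460 nm) intensity scored against triamterene as reference fluorophore.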

[14] = qHTS assay to test for compound auto fluorescence at 535 nm (green) in HepG2 cell free culture (AID 720686)
[15] = qHTS assay to test for compound auto fluorescence at 460 nm (blue) in HepG2 cells (AID 720687)
Summary of the method: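 Cells (2,000/well in MEM with 10% FBS) attached overnight at 37 C, then were exposed to compound or DMSO for 1 hr at 37 C, 5% CO2. Fluorescence read at Ex/Em 405/460 nm, expressed as triamterene-equivalent signal.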

[16] = qHTS assay for small molecule disruptors of the mitochondrial membrane potential - cell viability (AID 720634; calls by dose curve;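 note: human HepG2 liver cancer cells; series mostly up to about 83 µM; nearly all actives have a fitted effect of over 20% in size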)
Summary of the method: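 ATP-based luminescent viability readout (CellTiter-Glo, 30 min, room temperature) in HepG2 cells multiplexed with the m-MPI membrane potential dye; compound exposure lasted 1 hr at 37 C.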

[17] = qHTS assay to test for compound auto fluorescence at 535 nm (green) in HEK293 cells (AID 720680)
[18] = target: Glucocorticoid receptor (Homo sapiens) (UniProt P04150); assay: qHTS assay to identify small molecule agonists of the glucocorticoid receptor (GR) signaling pathway (AID 720691; active = well fitted activation curve with a large enough effect in the signal ratio in the repeat runs, not every such curve was filed as active; the % refers to the signal ratio)
Chain of Glucocorticoid receptor (Homo sapiens) (P04150 whole entry, looked up): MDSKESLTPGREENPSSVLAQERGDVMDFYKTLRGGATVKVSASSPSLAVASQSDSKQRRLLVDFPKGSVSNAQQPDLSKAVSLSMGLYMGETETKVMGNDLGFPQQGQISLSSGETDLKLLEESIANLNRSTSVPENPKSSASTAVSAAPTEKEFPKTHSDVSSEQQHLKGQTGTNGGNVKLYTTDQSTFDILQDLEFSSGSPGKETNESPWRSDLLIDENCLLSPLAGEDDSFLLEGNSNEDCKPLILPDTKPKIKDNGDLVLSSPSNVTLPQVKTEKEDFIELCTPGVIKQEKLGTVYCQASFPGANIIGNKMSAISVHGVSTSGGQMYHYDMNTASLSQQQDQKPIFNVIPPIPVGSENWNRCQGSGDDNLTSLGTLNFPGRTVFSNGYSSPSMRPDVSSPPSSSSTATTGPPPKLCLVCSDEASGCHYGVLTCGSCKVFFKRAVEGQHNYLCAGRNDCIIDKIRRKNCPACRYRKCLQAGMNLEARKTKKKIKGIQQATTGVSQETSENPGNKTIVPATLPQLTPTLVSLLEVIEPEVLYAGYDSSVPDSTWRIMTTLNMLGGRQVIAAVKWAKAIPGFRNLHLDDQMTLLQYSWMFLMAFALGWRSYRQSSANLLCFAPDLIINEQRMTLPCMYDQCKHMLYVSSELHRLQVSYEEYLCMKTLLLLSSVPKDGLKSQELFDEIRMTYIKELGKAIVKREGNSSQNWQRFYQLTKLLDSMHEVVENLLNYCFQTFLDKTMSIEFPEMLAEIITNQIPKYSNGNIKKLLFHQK
Summary of the method: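 Cells: GR-bla HeLa, endogenous GR with stably integrated GRE-beta-lactamase reporter. Treatment 18 h, 37 C, compounds delivered in DMSO. Detection via LiveBLAzer B/G FRET substrate, 2 h RT, fluorescence intensity.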

[19] = target: Glucocorticoid receptor (Homo sapiens) (UniProt P04150); assay: qHTS assay to identify small molecule antagonists of the glucocorticoid receptor (GR) signaling pathway (AID 720692; active = well fitted inhibition curve with a large enough effect in the signal ratio in the repeat runs, not every such curve was filed as active; the % refers to the signal ratio)
Summary of the method: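 Quantitative HTS in antagonist format: HeLa cells expressing endogenous GR and a stably integrated GRE-bla reporter, stimulated with 5 nM dexamethasone (final) alongside test compounds for 18 h.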

[20] = qHTS assay for small molecule disruptors of the mitochondrial membrane potential (AID 720635)
Summary of the method: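 HepG2 cells (2,000/well) attached overnight at 37C, then took compound for 1 hr at 37C, 5% CO2. Mito-MPS dye was added for 30 min; fluorescence was read at 490/535 nm (monomers) and 540/590 nm (aggregates).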

Measured: Potency

O=C(O)CCS
not listed: [16] | [17] | [18] | [19] | [20]
inactive: all other assays above

O=P(O)(O)Oc1ccccc1
not listed: [20]
inactive: all other assays above

Cc1ccc(N(CCO)CCO)cc1
not listed: [6] | [12] | [20]
inactive: all other assays above

CC(C)(O)c1coc(S(=O)(=O)NC(=O)Nc2c3c(cc4c2CCC4)CCC3)c1
not listed: [4]
inactive: all other assays above
